Assay results as given in PubChem BioAssay (EPA / NIEHS).
Inconclusive results are not listed. Some structures have more than one record in an assay (separate samples or runs), and their calls can disagree. Activity calls are given as the source filed them. Rule for the calls, unless noted: active = hit-call score of the fitted dose curve at least 0.9, where 1 is the maximum; inconclusive = response in the unintended direction; inactive = score below 0.9.

Key:
[1] = target: human Phosphodiesterase 10 (PDE10), PDE10A (gene 10846) (UniProt Q9Y233); experiment: NVS_ENZ_hPDE10: NovaScreen (NVS) Enzymatic Assay for human Phosphodiesterase 10 (PDE10) (AID 2283195)
Method in brief: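 Recombinant human PDE10 with fluorescent substrate, 1 h, product separated by electrophoretic mobility shift. Loss of enzyme activity fitted against DMSO; initial screen 25 uM in duplicate, actives run to 50 uM maximum.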

[2] = target: human Peroxisome Proliferator-activated Receptor alpha (PPARa), PPARA (gene 5465) (UniProt Q07869); experiment: NVS_NR_hPPARa: NovaScreen (NVS) Nuclear Receptor Binding Assay for human Peroxisome Proliferator-activated Receptor alpha (PPARa) (AID 2283359);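 note: activity means loss of TR-FRET signal versus DMSO baseline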
Method in brief: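 Cell-free TR-FRET binding assay with extracted PPARα protein, read 1 h after dosing. Primary screen in duplicate at 25 uM, with actives retested in concentration series. Loss of signal versus DMSO.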

SERPINA7 (gene 6906) = experiment: CCTE_GLTED_hTBG: CCTE's human Thyroxine-binding Globulin (TBG) Inhibition Assay, Great Lakes Toxicology and Ecology Division (GLTED) Lab (AID 2284343);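 note: active chemicals lower fluorescence versus DMSO baseline by displacing probe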
Method in brief: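 hTBG + test chem, 2 h; ANSA probe displacement; fluorescence readout ex380/em475; DMSO = neg ctrl/baseline; cell-free.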

TTR (gene 7276) = experiment: CCTE_GLTED_hTTR_0.125uM: CCTE's human Transthyretin (hTTR) Inhibition Assay, with 0.125uM TTR, Great Lakes Toxicology and Ecology Division (GLTED) Lab (AID 2284431; active = hit-call score of the fitted dose curve at least 0.9, where 1 is the maximum; inactive = score below 0.9;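 note: hits lower the fluorescence signal relative to DMSO baseline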)
Method in brief: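 Cell-free displacement of the fluorescent probe ANSA from human TTR (0.125uM) after 2 h incubation with test chemical. Fluorescence read at 380 nm excitation/475 nm emission; loss of signal fitted relative to DMSO baseline.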

[3] = read-out: Actin alpha 1 (ACTA1), ACTA1 (gene 58); experiment: BSK_MyoF_ACTA1: BioMAP Diversity Plus: MyoF Assay for Actin alpha 1 (ACTA1) Biomarker Activity (AID 2284244; active = hit-call score of the fitted dose curve at least 0.9, where 1 is the maximum; inactive = score below 0.9); settings: primary human lung fibroblasts
Method in brief: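 Lung fibroblasts, human primary, 24 h compound exposure → a-SMA ELISA. Positive-direction fit vs DMSO control.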

[4] = read-out: Basic fibroblast growth factor (bFGF), FGF2 (gene 2247); experiment: BSK_MyoF_bFGF: BioMAP Diversity Plus: MyoF Assay for Basic fibroblast growth factor (bFGF) Biomarker Activity (AID 2284246; active = hit-call score of the fitted dose curve at least 0.9, where 1 is the maximum; inactive = score below 0.9); settings: primary human lung fibroblasts
Method in brief: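 ELISA-measured bFGF level serves as the read-out, taken 24 h after chemical dosing of human lung fibroblasts. Values represent signal gain over the DMSO negative control.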

[5] = read-out: Collagen IV, COL4A1 (gene 1282); experiment: BSK_MyoF_CollagenIV: BioMAP Diversity Plus: MyoF Assay for Collagen IV Biomarker Activity (AID 2284247; active = hit-call score of the fitted dose curve at least 0.9, where 1 is the maximum; inactive = score below 0.9); settings: primary human lung fibroblasts
Method in brief: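 Steps: dose human lung fibroblasts; culture 24 h; quantify Collagen IV by ELISA; fit increase versus DMSO control. Parallel SRB total-protein staining (0.1% SRB after 10% TCA fixation, 560 nm) tracks overt cytotoxicity.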

[6] = read-out: Plasminogen activator inhibitor-1 (PAI1), SERPINE1 (gene 5054); experiment: BSK_MyoF_PAI1: BioMAP Diversity Plus: MyoF Assay for Plasminogen activator inhibitor-1 (PAI1) Biomarker Activity (AID 2284256; active = hit-call score of the fitted dose curve at least 0.9, where 1 is the maximum; inactive = score below 0.9;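 for outcome: PAI-1 protein level measured by ELISA in fibroblast cultures; PAI-1 read 24 h after compound addition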); settings: primary human lung fibroblasts
Method in brief: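 ELISA read-out of PAI-1 from primary human lung fibroblast cultures 24 h after dosing; gain-of-signal fit versus DMSO control.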

[7] = read-out: Interleukin-8 (IL8), CXCL8 (gene 3576); experiment: BSK_MyoF_IL8: BioMAP Diversity Plus: MyoF Assay for Interleukin-8 (IL8) Biomarker Activity (AID 2284261; active = hit-call score of the fitted dose curve at least 0.9, where 1 is the maximum; inactive = score below 0.9); settings: primary human lung fibroblasts
Method in brief: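 ELISA read-out of IL-8 from primary human lung fibroblasts, 24 h post-dose; positive-direction curve fitting relative to DMSO vehicle baseline.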

Decorin, DCN (gene 1634) = experiment: BSK_MyoF_Decorin: BioMAP Diversity Plus: MyoF Assay for Decorin Biomarker Activity (AID 2284265; active = hit-call score of the fitted dose curve at least 0.9, where 1 is the maximum; inactive = score below 0.9); settings: primary human lung fibroblasts
Method in brief: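 Human lung fibroblasts in the MyoF system were exposed to compound for 24 h, after which decorin was quantified by ELISA. Activity was fitted in the positive direction relative to DMSO negative control.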

[8] = read-out: Matrix Metallopeptidase 1 (MMP1), MMP1 (gene 4312); experiment: BSK_MyoF_MMP1: BioMAP Diversity Plus: MyoF Assay for Matrix Metallopeptidase 1 (MMP1) Biomarker Activity (AID 2284268; active = hit-call score of the fitted dose curve at least 0.9, where 1 is the maximum; inactive = score below 0.9); settings: primary human lung fibroblasts
Method in brief: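 ELISA readout of MMP1 in primary human lung fibroblast cultures, 24 h post-dosing. Gain of signal versus DMSO vehicle control defines activity. Parallel SRB staining (0.1% after 10% TCA fixation, 560 nm) flags overt cytotoxicity.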

[9] = read-out: TIMP metallopeptidase inhibitor 1 (TIMP1), TIMP1 (gene 7076); experiment: BSK_MyoF_TIMP1: BioMAP Diversity Plus: MyoF Assay for TIMP metallopeptidase inhibitor 1 (TIMP1) Biomarker Activity (AID 2284269; active = hit-call score of the fitted dose curve at least 0.9, where 1 is the maximum; inactive = score below 0.9); settings: primary human lung fibroblasts
Method in brief: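 ELISA read-out of TIMP-1 from primary human lung fibroblast cultures 24 h after compound dosing; gain of signal relative to DMSO vehicle baseline defines activity.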

[10] = target: Bile acid receptor (Homo sapiens) (UniProt Q96RI1); experiment: OT_FXR_FXRSRC1_0480: Odyssey Thera (OT) 8-hour HEK293T Protein-Complementation Assay for Farnesoid X receptor/SRC-1 Co-activator (AID 2283383)
Method in brief: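 Human kidney HEK293T cells carried FXR/SRC-1 fragment-complementation constructs. Compounds were added and incubated 8 h. Reporter reassembly upon receptor–co-activator interaction was then quantified by fluorescence, with curves fitted in the positive direction relative to DMSO.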

[11] = test system: Sodium/Iodide Symporter (NIS), SLC5A5 (gene 6528); experiment: CPHEA_Stoker_NIS_Inhibition_RAIU: CPHEA's Radioactive Iodide Uptake (RAIU) Assay for Sodium/Iodide Symporter (NIS) Inhibition, Stoker and Laws Labs (AID 2283841)
Method in brief: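 Iodide uptake read as CPM of intracellular 125I (final 329 pM) after 2 h room-temperature exposure in HEPES-buffered HBSS, pH 7.4. Human NIS-expressing HEK293T cells; six concentrations 0.001–100 uM, 0.5% DMSO, normalised to DMSO wells.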

[12] = CCTE_Deisenroth_AIME_384WELL_CTox_Inactive: Cytotoxicity Assessment (CTOX) in CCTE's 384-well Estrogen Receptor Transactivation Assay without AIME metabolic competence (metabolism negative), Deisenroth Lab (AID 2284039);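 note: cell viability via live-cell protease substrate cleaved to fluorescent probe; cells exposed 24 h to medium preincubated 2 h with alginate-water beads without S9; loss of fluorescence signal means loss of viability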
Method in brief: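 Fluorescent protease-substrate viability readout after 24 h exposure of VM7Luc4E2 cells to conditioned medium. Chemicals (0.002–200 uM) first sat 2 h over alginate-water beads, no S9. Data fitted bidirectionally, loss of signal meaning viability loss.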

[13] = target: human Ephrin type-A Receptor 1 (EphA1), EPHA1 (gene 2041) (UniProt P21709); experiment: NVS_ENZ_hEphA1: NovaScreen (NVS) Enzymatic Assay for human Ephrin type-A Receptor 1 (EphA1) (AID 2283158);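 note: activity is signal loss versus DMSO meaning EphA1 kinase inhibition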
Method in brief: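 Cell-free enzymatic assay with recombinant EphA1 and fluorescent substrate; product separated by electrophoretic mobility shift, fluorescence intensity read 1 hour after dosing. Loss of signal versus DMSO baseline; primary duplicate screen at 25 uM, actives followed to 50 uM top concentration.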

[14] = test system: Thyroperoxidase (TPO), gene 54314; experiment: CCTE_Simmons_AUR_rTPO: CCTE's Amplex UltraRed Assay for Thyroperoxidase (TPO) Inhibition, Simmons Lab (AID 2283662);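 note: potency for loss of signal meaning inhibition of peroxidase activity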
Method in brief: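 Rat thyroid microsomes (5 ug protein) were incubated with test compound (8 concentrations, 5 nM–87.5 uM final, 0.5% DMSO), 25 uM Amplex UltraRed and 300 uM H2O2 in 200 mM phosphate buffer for 30 min at 37C in the dark; fluorescence read at 544/590 nm.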

[15] = target: Luciferin 4-monooxygenase (Photinus pyralis) (UniProt P08659); experiment: CCTE_Simmons_QuantiLum_inhib_2: CCTE's Firefly Luciferase Inhibition Assay, Simmons Lab (AID 2283767);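 for AC50: potency for inhibitors that lower luciferase luminescence relative to DMSO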
Method in brief: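 Luminescence loss relative to DMSO vehicle defines inhibition; detection reagent containing 150 uM D-luciferin and 147 uM dATP (final, pH 7.8) is injected immediately before each read. Enzyme is preincubated with an 8-point titration (5 nM–87.5 uM final) for 30 min at 37C.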

[16] = target: Peroxisome proliferator-activated receptor gamma (Homo sapiens) (UniProt P37231); experiment: NVS_NR_hPPARg: NovaScreen (NVS) Nuclear Receptor Binding Assay for human Peroxisome Proliferator-activated Receptor gamma (PPARg) (AID 2283370)
Method in brief: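 Cell-free binding to extracted PPARg protein, read by fluorescence polarization 2 h after dosing; loss of signal relative to DMSO baseline marks displacement. Primary screen in duplicate at 25 uM, actives retested in concentration series.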

[17] = read-out: Interferon-inducible T-cell alpha chemoattractant (ITAC), CXCL11 (gene 6373); experiment: BSK_hDFCGF_ITAC: BioMAP Diversity Plus: hDFCGF Assay for Interferon-inducible T-cell alpha chemoattractant (ITAC) Biomarker Activity (AID 2284251; active = hit-call score of the fitted dose curve at least 0.9, where 1 is the maximum; inactive = score below 0.9); settings: primary human foreskin fibroblasts
Method in brief: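 Primary human foreskin fibroblasts (hDFCGF system) treated for 24 h; I-TAC quantified by ELISA. Gain-direction fitting versus DMSO; parallel SRB staining of total protein flagged overt cytotoxicity.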

Sequence of Luciferin 4-monooxygenase (Photinus pyralis) (P08659 whole entry, looked up): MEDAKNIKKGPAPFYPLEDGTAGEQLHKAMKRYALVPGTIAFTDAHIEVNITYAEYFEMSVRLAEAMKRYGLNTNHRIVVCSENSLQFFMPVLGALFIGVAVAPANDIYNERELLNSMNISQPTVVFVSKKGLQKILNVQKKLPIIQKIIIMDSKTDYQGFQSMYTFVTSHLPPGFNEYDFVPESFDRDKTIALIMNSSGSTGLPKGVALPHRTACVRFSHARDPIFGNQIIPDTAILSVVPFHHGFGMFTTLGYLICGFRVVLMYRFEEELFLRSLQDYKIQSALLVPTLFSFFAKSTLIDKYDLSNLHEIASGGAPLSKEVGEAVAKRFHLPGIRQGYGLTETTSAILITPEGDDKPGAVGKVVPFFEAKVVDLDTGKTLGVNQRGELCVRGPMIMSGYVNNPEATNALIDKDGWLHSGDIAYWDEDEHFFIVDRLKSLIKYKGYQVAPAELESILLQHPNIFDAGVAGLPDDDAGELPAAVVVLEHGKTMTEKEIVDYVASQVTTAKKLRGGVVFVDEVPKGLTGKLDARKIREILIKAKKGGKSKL
Sequence of human Ephrin type-A Receptor 1 (EphA1), EPHA1 (gene 2041) (P21709 whole entry, looked up): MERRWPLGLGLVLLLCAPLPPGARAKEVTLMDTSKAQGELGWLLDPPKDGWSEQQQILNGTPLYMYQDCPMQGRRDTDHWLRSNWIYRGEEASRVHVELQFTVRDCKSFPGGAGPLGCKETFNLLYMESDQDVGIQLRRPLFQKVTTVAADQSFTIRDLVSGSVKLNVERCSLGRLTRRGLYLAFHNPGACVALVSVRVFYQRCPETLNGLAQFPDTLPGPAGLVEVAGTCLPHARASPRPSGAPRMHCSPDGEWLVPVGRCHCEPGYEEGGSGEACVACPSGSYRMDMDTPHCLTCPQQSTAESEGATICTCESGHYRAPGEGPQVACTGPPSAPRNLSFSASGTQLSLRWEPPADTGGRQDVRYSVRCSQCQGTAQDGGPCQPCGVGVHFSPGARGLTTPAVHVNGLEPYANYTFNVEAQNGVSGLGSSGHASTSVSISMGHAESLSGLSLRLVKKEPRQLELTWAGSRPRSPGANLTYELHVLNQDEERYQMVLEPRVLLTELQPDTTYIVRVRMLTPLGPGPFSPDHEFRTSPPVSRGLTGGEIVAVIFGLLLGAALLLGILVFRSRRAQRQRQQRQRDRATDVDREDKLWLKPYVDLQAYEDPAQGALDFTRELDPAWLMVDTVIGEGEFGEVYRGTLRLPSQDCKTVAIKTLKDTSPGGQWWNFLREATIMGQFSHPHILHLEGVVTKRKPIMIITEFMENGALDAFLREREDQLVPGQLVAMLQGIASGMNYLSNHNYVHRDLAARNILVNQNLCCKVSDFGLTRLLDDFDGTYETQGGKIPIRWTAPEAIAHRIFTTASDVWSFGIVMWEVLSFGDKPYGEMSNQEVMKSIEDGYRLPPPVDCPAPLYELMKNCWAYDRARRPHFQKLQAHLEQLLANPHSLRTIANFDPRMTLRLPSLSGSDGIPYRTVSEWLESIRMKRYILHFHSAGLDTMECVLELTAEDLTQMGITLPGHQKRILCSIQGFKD
Sequence of Peroxisome proliferator-activated receptor gamma (Homo sapiens) (P37231 whole entry, looked up): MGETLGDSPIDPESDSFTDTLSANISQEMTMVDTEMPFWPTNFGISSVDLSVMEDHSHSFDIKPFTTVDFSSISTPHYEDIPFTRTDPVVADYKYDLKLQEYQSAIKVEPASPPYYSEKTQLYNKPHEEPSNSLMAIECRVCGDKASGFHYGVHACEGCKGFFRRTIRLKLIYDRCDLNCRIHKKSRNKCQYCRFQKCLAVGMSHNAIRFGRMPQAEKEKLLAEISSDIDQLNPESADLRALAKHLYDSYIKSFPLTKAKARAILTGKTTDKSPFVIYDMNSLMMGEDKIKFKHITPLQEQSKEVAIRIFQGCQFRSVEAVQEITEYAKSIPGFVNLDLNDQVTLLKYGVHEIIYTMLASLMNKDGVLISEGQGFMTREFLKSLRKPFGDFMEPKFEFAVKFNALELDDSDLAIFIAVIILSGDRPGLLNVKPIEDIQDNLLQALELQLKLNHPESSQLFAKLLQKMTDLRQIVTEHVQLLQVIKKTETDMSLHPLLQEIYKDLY
Sequence of Bile acid receptor (Homo sapiens) (Q96RI1 whole entry, looked up, the tested form may be a part): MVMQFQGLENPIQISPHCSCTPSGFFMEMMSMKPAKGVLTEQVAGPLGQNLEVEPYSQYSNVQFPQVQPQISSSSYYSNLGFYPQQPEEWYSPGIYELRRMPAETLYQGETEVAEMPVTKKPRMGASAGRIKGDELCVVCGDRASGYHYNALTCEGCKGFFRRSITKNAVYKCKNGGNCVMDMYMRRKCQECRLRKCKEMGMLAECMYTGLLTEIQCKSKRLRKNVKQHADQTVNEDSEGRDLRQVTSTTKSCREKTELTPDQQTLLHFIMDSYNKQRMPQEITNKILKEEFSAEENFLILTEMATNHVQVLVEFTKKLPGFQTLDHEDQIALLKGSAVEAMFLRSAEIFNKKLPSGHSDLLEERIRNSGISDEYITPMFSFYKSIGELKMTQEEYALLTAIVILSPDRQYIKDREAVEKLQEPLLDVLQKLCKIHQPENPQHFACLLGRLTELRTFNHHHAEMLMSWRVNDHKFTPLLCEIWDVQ
Sequence of human Phosphodiesterase 10 (PDE10), PDE10A (gene 10846) (Q9Y233 whole entry, looked up): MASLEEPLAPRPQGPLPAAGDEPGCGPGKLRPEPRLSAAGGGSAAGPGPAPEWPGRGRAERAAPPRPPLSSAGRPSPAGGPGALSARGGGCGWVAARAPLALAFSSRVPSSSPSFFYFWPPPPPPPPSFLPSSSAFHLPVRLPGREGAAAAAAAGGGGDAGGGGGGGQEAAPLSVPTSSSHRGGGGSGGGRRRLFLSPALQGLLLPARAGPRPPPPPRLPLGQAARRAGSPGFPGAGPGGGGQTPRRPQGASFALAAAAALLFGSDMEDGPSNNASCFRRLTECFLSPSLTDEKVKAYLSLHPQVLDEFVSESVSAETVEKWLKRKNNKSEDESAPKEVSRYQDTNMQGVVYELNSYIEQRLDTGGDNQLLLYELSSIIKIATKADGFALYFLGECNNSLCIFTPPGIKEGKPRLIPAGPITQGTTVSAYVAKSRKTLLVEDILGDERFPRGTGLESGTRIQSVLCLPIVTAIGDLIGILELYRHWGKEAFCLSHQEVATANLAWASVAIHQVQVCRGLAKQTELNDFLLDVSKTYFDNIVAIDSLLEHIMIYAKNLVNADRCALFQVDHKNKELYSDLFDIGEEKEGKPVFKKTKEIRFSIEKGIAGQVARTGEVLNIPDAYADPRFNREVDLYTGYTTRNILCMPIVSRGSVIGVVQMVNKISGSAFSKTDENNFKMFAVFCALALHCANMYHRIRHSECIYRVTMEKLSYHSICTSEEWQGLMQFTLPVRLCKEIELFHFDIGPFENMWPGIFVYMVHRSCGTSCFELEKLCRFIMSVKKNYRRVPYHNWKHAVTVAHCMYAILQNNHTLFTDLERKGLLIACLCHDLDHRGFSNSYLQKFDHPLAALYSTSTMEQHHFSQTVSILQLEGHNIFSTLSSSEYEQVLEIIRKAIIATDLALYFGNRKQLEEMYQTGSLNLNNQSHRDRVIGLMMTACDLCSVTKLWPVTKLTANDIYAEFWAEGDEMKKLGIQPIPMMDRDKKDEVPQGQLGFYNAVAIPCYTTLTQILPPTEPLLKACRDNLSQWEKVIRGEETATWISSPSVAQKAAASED
Sequence of human Peroxisome Proliferator-activated Receptor alpha (PPARa), PPARA (gene 5465) (Q07869 whole entry, looked up): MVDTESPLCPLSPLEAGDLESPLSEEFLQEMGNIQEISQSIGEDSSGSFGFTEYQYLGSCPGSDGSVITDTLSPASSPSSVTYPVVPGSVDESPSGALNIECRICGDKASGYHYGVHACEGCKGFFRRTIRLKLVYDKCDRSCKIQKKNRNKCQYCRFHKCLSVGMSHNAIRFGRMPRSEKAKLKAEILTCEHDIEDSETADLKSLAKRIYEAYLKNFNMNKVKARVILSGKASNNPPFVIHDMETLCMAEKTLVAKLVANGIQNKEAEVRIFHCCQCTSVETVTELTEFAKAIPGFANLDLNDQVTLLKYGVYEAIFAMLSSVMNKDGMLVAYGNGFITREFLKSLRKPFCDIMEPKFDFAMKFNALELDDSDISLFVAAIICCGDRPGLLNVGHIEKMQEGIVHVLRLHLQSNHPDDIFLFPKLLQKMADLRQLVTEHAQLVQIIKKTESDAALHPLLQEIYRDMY

In the case of `CC(=O)CCc1ccccc1`, the outcome [1] is reported as “inactive”.
For `CC1=NN(c2cc(Cl)c(S(=O)(=O)O)cc2Cl)C(=O)C1N=Nc1ccc(S(=O)(=O)O)cc1` (stereo not drawn), the outcome [2] was “inactive”, the AC50 (SERPINA7 (gene 6906)) was 39.4 µM (active) and the AC50 (TTR (gene 7276)) was 18.8 µM (active).
With `CCCCCCCCCCC1CO1` (stereo not drawn) the AC50 [3] was 33.5 µM (active), the AC50 [4] was 31.1 µM (active) and the outcome [5] was “inactive”. The AC50 [6] was 29 µM (active), the outcome [7] was “inactive” and the AC50 (Decorin, DCN (gene 1634)) was 24.7 µM (active). For the same compound, the AC50 [8] was 3.97 µM (active) and the AC50 [9] was 32.3 µM (active).
With `COC(=O)[C@]1(C)CCC[C@@]2(C)[C@H]1CC=C1C=C(C(C)C)CC[C@@H]12` the AC50 [10] was 12.7 µM (active), the outcome [11] was “inactive” and the outcome [12] was “inactive”.
For `C1=CCC=C1`, the outcome [12] was “inactive”.
For `Clc1ccccn1`, the AC50 [13] was 9.99 µM (active).
For `CCCCCCC1CCC(=O)O1` (stereo not drawn), the outcome [2] was “inactive” and the outcome [12] was “inactive”.
For `CN(C)c1ccc(C(c2ccccc2)c2ccc(N(C)C)cc2)cc1`, the AC50 [14] was 10.6 µM (active), the outcome [15] was “inactive” and the AC50 [3] was 32.7 µM (active). For the same compound, the outcome [4] was “inactive”, the AC50 [5] was 11.9 µM (active) and the outcome [6] was “inactive”. The outcome [7] was “inactive”, the outcome (Decorin, DCN (gene 1634)) was “inactive” and the outcome [8] was “inactive”. For the same compound, the outcome [9] was “inactive”.
With `Cc1cccnc1` the outcome [16] was “inactive”, the outcome [11] was “inactive” and the outcome [3] was “inactive”. For the same compound, the outcome [4] was “inactive”, the outcome [5] was “inactive” and the outcome [6] was “inactive”. For the same compound, the outcome [7] was “inactive”, the outcome (Decorin, DCN (gene 1634)) was “inactive” and the outcome [8] was “inactive”. The outcome [9] was “inactive”.
With `CCCOCCC` the outcome [13] was “inactive” and the outcome [1] was “inactive”.
In the case of `O=C(c1ccccc1)c1ccccc1O`, the AC50 (SERPINA7 (gene 6906)) is reported as 17.9 µM (active) and the AC50 (TTR (gene 7276)) is reported as 1.05 µM (active).
With `Cc1ccccc1S(N)(=O)=O` the outcome [13] was “inactive”.
In the case of `Cc1cc(-n2nc3ccc(Cl)cc3n2)c(O)c(C(C)(C)C)c1`, the outcome [3] is reported as “inactive”, the outcome [4] is reported as “inactive” and the outcome [5] is reported as “inactive”. The outcome [6] was “inactive”, the outcome [7] was “inactive” and the outcome (Decorin, DCN (gene 1634)) was “inactive”. For the same compound, the outcome [8] was “inactive” and the outcome [9] was “inactive”.
In the case of `COc1ccccc1OCC(O)CO` (stereo not drawn), the outcome [13] is reported as “inactive” and the AC50 [1] is reported as 25 µM (active).
In the case of `Cc1cc(C)c(S(=O)(=O)O)cc1N=Nc1cc(S(=O)(=O)O)c2ccccc2c1O`, the outcome [16] is reported as “inactive”, the AC50 [14] is reported as 14.5 µM (active) and the AC50 [15] is reported as 2.98 µM (active).
For `F[B-](F)(F)F`, the outcome [16] was “inactive” and the AC50 [11] was 0.82 µM (active).
With `Nc1ccc(S(=O)(=O)Nc2cnc3ccccc3n2)cc1` the AC50 [14] was 0.715 µM (active) and the outcome [15] was “inactive”.
In the case of `Cc1cc2nc3c(=O)[nH]c(=O)nc-3n(C[C@H](O)[C@H](O)[C@H](O)CO)c2cc1C`, the AC50 [10] is reported as 37.3 µM (active) and the AC50 [11] is reported as 25.8 µM (active).
For `CCOC(=O)CC(=O)OCC`, the outcome [10] was “inactive”.
With `CCCCOC(=O)COc1ccc(Cl)cc1Cl` the outcome [10] was “inactive”, the outcome [12] was “inactive” and the AC50 (SERPINA7 (gene 6906)) was 9.59 µM (active).
For `COC(=O)c1ccccc1`, the outcome [1] was “inactive”.
For `CCOC(=O)c1ccccc1`, the outcome [16] was “inactive”.
For `CCCCC(CC)COC(=O)CS` (stereo not drawn), the outcome [2] was “inactive”, the AC50 [14] was 25.6 µM (active) and the outcome [15] was “inactive”.
For `CC(=O)OC(C)(C)Cc1ccccc1`, the outcome [10] was “inactive” and the outcome [12] was “inactive”.
In the case of `N#CCN(CC#N)CCN(CC#N)CC#N`, the outcome [13] is reported as “inactive” and the AC50 [1] is reported as 12.1 µM (active).
In the case of `CN(C)Cc1cc(C(C)(C)C)c(O)c(C(C)(C)C)c1`, the AC50 [17] is reported as 20 µM (active) and the outcome [17] is reported as “inactive”.
